Bioassay records (PubChem BioAssay)
IP6K1 inhibitor = Primary qHTS assay for small molecule inhibitors of Inositol hexaphosphate kinase 1 (IP6K1); IP6K1 kinase, ADP-Glo luminescence, 2 h; hits give low values; activity change, % (series mostly up to about 58 µM); 140,000 compounds, 0.81% hits; Inositol hexakisphosphate kinase 1 (Homo sapiens), Q92551; in the data active means activity change below about -25%
Target sequence (Q92551 whole entry, looked up): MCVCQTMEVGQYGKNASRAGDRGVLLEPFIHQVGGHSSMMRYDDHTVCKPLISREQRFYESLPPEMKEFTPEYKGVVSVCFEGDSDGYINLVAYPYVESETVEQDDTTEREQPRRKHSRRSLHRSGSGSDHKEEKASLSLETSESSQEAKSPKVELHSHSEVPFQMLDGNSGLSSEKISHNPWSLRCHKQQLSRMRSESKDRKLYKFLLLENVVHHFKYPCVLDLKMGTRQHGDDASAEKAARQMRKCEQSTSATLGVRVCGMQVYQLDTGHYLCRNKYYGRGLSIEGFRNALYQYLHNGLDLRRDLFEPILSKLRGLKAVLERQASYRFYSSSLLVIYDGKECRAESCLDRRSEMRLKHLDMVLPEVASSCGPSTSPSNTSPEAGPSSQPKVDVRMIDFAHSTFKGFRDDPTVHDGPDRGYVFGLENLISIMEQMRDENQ
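ADP-Glo luminescence measures ADP made by human IP6K1 during a 2 h RT reaction with ATP/IP6 (mix at 1.3 mM/130 uM); top library doses 57.5 and 19.1 uM final.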
SNCA expr inhib = Primary qHTS assay for inhibitors of alpha-synuclein gene (SNCA) expression | HEK-293 SNCA-luciferase knock-in, luminescence, 24 h | Potency, µM (top dose mostly 57.2 µM), actives largely listed as inhibitors | 140,000 compounds, 0.17% hits; further: nearly all actives have a fitted effect of over 45% in size
KDM5B inh = Primary screen for KDM5B Histone Demethylases FDH-coupled qHTS. Lysine-specific demethylase 5B (Homo sapiens), Q9UGL1. KDM5B demethylase, FDH-coupled NADH fluorescence (FDH is formaldehyde dehydrogenase). Potency, µM (titrated, usually from 57.7 µM), most hits filed as inhibitors. 220,000 compounds, 2.6% hits. AID 1347165, 2019; further: nearly all actives have a fitted effect of over 70% in size
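Coupled FDH/NAD⁺ fluorescence readout. KDM5BΔAP 200 nM final; compound titration, 10 min RT preincubation; substrate mix 12.5 µM H3K4me3, 25 µM 2-OG, 50 µM Fe(II), 100 µM ascorbate, 0.25 mM NAD⁺, 0.25 U/mL FDH; ΔRFU over 30 min.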
HEK293 viab = GF-AFC viability counterscreen for inhibitors of alpha-synuclein gene (SNCA) expression; HEK-293-SNCA-luc viability, GF-AFC fluorescence, 24 h; Potency, µM (highest dose often 57.1 µM), actives largely listed as cytotoxic; 150,000 compounds, 0.12% hits; further: nearly all actives have a fitted effect of over 30% in size
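Cytotoxicity counterscreen: after 24 h compound treatment of genome-edited SNCA-luciferase HEK-293 cells, live-cell protease substrate GF-AFC read by fluorescence after 30 min; activity scaled between DMSO (0%) and medium-only (-100%), curves Hill-fitted.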
Each line names hits and unclear results; the compound was inactive in the other large screens. Sampled rows, rich in hits. Any-hit rate of the full collection: about 2.8%. Unless noted, the call rests on the fitted dose curve; in most records, active means well fitted curve in the direction sought with a large enough effect; inconclusive means small, poorly fitted or top-dose-only effect, or another doubt; inactive means no such curve, though single readings can be large; an effect the other way counts as inactive or inconclusive.

NC(=O)C1CCN(c2cc(-c3noc([C@@H]4CCCN4Cc4ccncc4)n3)ccn2)CC1	KDM5B inh 31.6µM
S=C(NCc1ccc(Cl)cc1)Nc1ccc(Br)cn1	none (no result: IP6K1 inhibitor, SNCA expr inhib, HEK293 viab)
C=CCNC(=O)CC1COc2ccc(C(=O)NCCOC)cc2N1C (configuration not stated)	KDM5B inh 28µM
CCOc1ccc(CCNC(=O)C2Cc3ccccc3N2C(=O)CC)cc1 (configuration not stated)	none
CSc1ccc(-c2nc3c([nH]2)CC(C)(C)CNC3=O)cc1	KDM5B inh 28µM
CCN(CC)S(=O)(=O)c1cccc(NC(=O)c2nn(Cc3ccccc3)c(=O)c3ccccc23)c1	none (no result: IP6K1 inhibitor, SNCA expr inhib, HEK293 viab)
CNc1ncc(CN(C)C(=O)c2cc(S(N)(=O)=O)ccc2F)cn1	KDM5B inh 22µM
CCOc1ccc(S(=O)(=O)N2CCN(C)CC2)cc1NC(=O)c1ccccc1F	none (no result: IP6K1 inhibitor, SNCA expr inhib, HEK293 viab)
Cc1ccc(-c2nnc([C@H]3CCN(C4CCC4)C3)o2)cc1	KDM5B inh 32µM
COc1cc(C(=O)N2CCC(CC(=O)NCCN3CCOCC3)CC2)cc(OC)c1OC	none (no result: IP6K1 inhibitor, SNCA expr inhib, HEK293 viab)
CC(C)c1noc(-c2cccn3c(CNC(=O)c4cc(F)ccc4Cl)nnc23)n1	KDM5B inh 22µM
CN(Cc1ccsc1)C(=O)CSCc1cccs1	none (no result: IP6K1 inhibitor, SNCA expr inhib, HEK293 viab)
NCC1CCN(C(=O)c2cnc(C34CC5CC(CC(C5)C3)C4)[nH]c2=O)C1 (configuration not stated)	KDM5B inh inconclusive
CN(CCOc1ccc(Cl)cc1)Cc1nc2ccccc2c(=O)[nH]1	none (no result: IP6K1 inhibitor, SNCA expr inhib, HEK293 viab)
CC(=O)N1CCC(N2C[C@@H]3C[C@H](C2)c2c(NC(=O)NC4CCCCC4)ccc(=O)n2C3)CC1	KDM5B inh inconclusive
CN1CCOc2nc(-c3cccc(OC(F)(F)F)c3)ncc2C1=O	none
CCOc1ccc2c(n1)CCN(C(=O)c1cc(OC)cc(OC)c1)C2	none
FC(F)(F)c1cccc(Nc2cnc3ccc(N4CCOCC4)nn23)c1	KDM5B inh 35.5µM
CC(C)c1noc(-c2cccn3c(CNC(=O)c4cc(F)ccc4F)nnc23)n1	KDM5B inh 25µM
COc1ccc(OCC(=O)Nc2nnc(S(=O)(=O)N3CCc4ccccc43)s2)cc1	none
CC(C)c1noc(-c2cccn3c(CNC(=O)c4c(F)cccc4F)nnc23)n1	KDM5B inh 28.2µM
CCOc1ccc(C(=O)c2oc3ccccc3c2NC(=O)c2cc(-c3ccc(Cl)cc3)on2)cc1	none
C=CCOc1ccccc1CN1CCC(Oc2ccc(C(=O)N3CCCCC3)cc2)CC1	none (no result: IP6K1 inhibitor, SNCA expr inhib, HEK293 viab)
COC(=O)c1cc(CN2CCN(C(=N)N)CC2)cc(C(=O)N2CCN(C(=O)c3ccc(C(=N)N)cc3)CC2)c1	none (no result: SNCA expr inhib, KDM5B inh)
CC(C)CNc1ccc2c(n1)C(C)(C(=O)N1CCOCC1)CN(Cc1ccccc1)C2 (configuration not stated)	KDM5B inh 32µM, HEK293 viab inconclusive
Nc1nc(C2CC(NC(=O)c3csc4c3CCCC4)C2)cc(=O)[nH]1 (configuration not stated)	none
Cc1ccc(-c2cc(N3CCCN(C(=O)c4cccc(N(C)C)c4)CC3)n[nH]2)cc1C	KDM5B inh inconclusive, HEK293 viab 18µM
CCn1ccc(C(=O)NCC2Cn3cccc3CN2Cc2ccccc2)n1 (configuration not stated)	KDM5B inh 28.2µM
COC(=O)[C@@H]1Cc2nc[nH]c2CN1Cc1ccc(OC)c2ccccc12	KDM5B inh 32µM
CCc1noc(-c2ccn3c(CNC(=O)c4ccoc4)nnc3c2)n1	KDM5B inh 28µM
COc1ccc(N2CC(c3noc(-c4cc(OC)cc(OC)c4)n3)CC2=O)cc1 (configuration not stated)	KDM5B inh inconclusive
COc1ccc(CNC(=O)CSc2ncc3c(n2)-c2cc(Cl)ccc2N(Cc2ccccc2)S3(=O)=O)cc1OC	none
O=C1c2cc(N3CCOCC3)nc(-c3ccccc3F)c2CN1CC1CC1	KDM5B inh 40µM
Cc1ccc(-c2ccc3nnc(CNC(=O)COc4ccccc4)n3n2)cc1	KDM5B inh 35.5µM
